NPC1 promoter act = activators of NPC1 promoter. Potency, µM (top dose mostly 9.22 µM), inactives show at the top dose activation, actives largely listed as activators. Huh7 NPC1 promoter luciferase reporter, 24 h. AID 485313. actives 2.4% (n = 320,000); note: % of control where 0% means no effect; nearly all actives have a fitted effect of over 60% in size
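Luciferase expression driven by the NPC1 promoter was measured in stably transfected Huh7 cells after a 24 h compound incubation, using a luciferase reagent and a luminescence read.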
ELG1 genotoxic = genotoxicity induction in ELG1-luciferase HEK293T cells; AID 504466; HEK293T ELG1-luciferase reporter, luminescence, 16 h; Potency, µM (doses to about 46 µM), for inactives: at the top dose activity change, positive = activation, actives largely listed as activators; actives 1.3% (n = 330,000); note: % of control where 0% means no effect; nearly all actives have a fitted effect of over 60% in size
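Quantitative HTS format in 1536-well plates. HEK293T ELG1-luciferase reporter cells receive test compound and are incubated 16 hr at 37 °C, 5% CO2; ONE-Glo added, 30 min room temperature, then luminescence read.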
FLuc modulator = counter-screen for miR-21 project: firefly luciferase inhibitors or activators; P08659; purified FLuc, Km substrates, luminescence inhibition; Potency, µM (series often up to 57.5 µM), for the others: at the highest dose activity change, negative = inhibition, usual class: inhibitors; actives 6.9% (n = 360,000);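 note: plate controls were vehicle for no effect and reference inhibitor for full effect; nearly all actives have a fitted effect of over 55% in size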
Target sequence (P08659 whole entry, looked up): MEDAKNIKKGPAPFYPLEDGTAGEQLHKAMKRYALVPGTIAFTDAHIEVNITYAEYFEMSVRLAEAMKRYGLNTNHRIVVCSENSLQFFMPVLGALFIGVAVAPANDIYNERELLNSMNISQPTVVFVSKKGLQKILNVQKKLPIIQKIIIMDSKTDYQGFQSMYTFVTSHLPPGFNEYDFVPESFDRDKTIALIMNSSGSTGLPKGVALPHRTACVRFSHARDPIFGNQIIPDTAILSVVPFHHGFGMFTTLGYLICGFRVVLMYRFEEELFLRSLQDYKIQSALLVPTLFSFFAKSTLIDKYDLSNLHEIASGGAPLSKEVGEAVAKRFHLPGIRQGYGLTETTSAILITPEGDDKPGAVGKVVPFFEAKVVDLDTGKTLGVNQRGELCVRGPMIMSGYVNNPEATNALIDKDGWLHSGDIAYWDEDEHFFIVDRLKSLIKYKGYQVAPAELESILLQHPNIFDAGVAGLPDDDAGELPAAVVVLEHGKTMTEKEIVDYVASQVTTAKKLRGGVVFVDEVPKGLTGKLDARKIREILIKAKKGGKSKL
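Purified P. pyralis luciferase, 10 nM final, with Km-level 10 uM D-luciferin and 10 uM ATP in 50 mM Tris acetate pH 7.5, 10 mM Mg acetate, 0.01% Tween-20, 0.05% BSA; 6-point qHTS titration about 60 µM downward; luminescence read.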
Rab9 promoter act = Rab9 promoter activation | Huh7 Rab9 promoter-luciferase reporter, luminescence, 24 h | AID 485297 | actives 2.8% (n = 320,000) | Potency, µM (series often up to 9.22 µM), inactives show at the top dose activation, negative = inhibition, actives largely listed as activators; note: % of control where 0% means no effect; nearly all actives have a fitted effect of over 60% in size
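Promoter activation is measured as luciferase luminescence in Huh7 cells stably transfected with a Rab9 promoter–luciferase construct, following 24 h compound exposure at 37 °C and 10 min reagent incubation at ambient temperature.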
SMN2 splice enh = enhancers of SMN2 splice variant expression; HEK293 SMN2-luciferase splicing reporter, luminescence, 30-36 h; Potency, µM (highest dose often 46.1 µM), without a hit: top-dose activity change, positive = activation, hits mostly activators; actives 2.8% (n = 210,000); AID 1458; note: % of control where 0% means no effect; nearly all actives have a fitted effect of over 55% in size
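HEK293 cells carry an SMN2 minigene-luciferase reporter in which exon 7 inclusion puts luciferase in frame. Cells were seeded at 2000 cells/well, attached for 10-12 hours, then exposed to compounds for 30-36 hours at 37C before ONE-Glo luminescence.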
KinaseGlo FLuc = counter-screen: inhibitors of Kinase-Glo firefly luciferase | Q27757 | Potency, µM (highest dose often 38.3 µM), inactives show at the top dose activity change, negative = inhibition, hits mostly inhibitors | actives 0.28% (n = 200,000) | Kinase-Glo luciferase, ATP luminescence, 8 min; note: % is set by controls: 0 for no effect and ±100 for the full control effect; nearly all actives have a fitted effect of over 60% in size
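Light output from Kinase-Glo luciferase with luciferin and 10 uM ATP in 50 mM imidazole pH 7.2, KCl, MgCl2, Tween 20, BSA; compound pin-delivered, 8-min ambient incubation, then luminescence read.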
* hit, by the source's call; ? = inconclusive; · = no result given; [ ] = dose if it differs, or a comment. A selection: hits, their analogues and other compounds. The true share with any hit is near 7.5%. Calls come from the whole dose curve; as a rule, active = well fitted curve in the direction sought with a large enough effect; inconclusive = small, poorly fitted or top-dose-only effect, or another doubt; inactive = no such curve, though single readings can be large; an effect the other way counts as inactive or inconclusive. Potency is the fitted concentration of half-maximal effect.

SMILES | NPC1 promoter act | ELG1 genotoxic | FLuc modulator | Rab9 promoter act | SMN2 splice enh | KinaseGlo FLuc
N#Cc1cc2cc3c(cc2nc1N1CCCCC1)OCCO3 | ? | ? | 4.3µM* | 6.3µM* | 13µM* | -1%
C=CCSc1nnc(-c2ccc(Cl)cc2Cl)o1 | 0.71µM* | ? | 1.3µM* | 0.45µM* | ? | 8%
COc1ccc(C(=O)Nc2ccc(C(=O)OCC(=O)c3ccccc3)cc2)cc1 | 11% | 1% | 0% | 11% | 0% | -3%
Clc1ccccc1Nc1nc2ccccc2o1 | ? | ? | 1.7µM* | 0.79µM* | · | ·
COc1ccccc1C1CCCN1Cc1nc(-c2ccc(C)s2)oc1C (stereo unspecified) | -1% | -10% | 2% | -7% | · | -1%
Cc1ccc(N(C)C)cc1 | · | · | · | · | -8% | ·
Cc1ccc(Cc2nc3ccccc3[nH]2)cc1 | 0% | -2% | -19% | 0% | · | ·
CCOC(=O)c1cc(-c2ccc(OC)cc2)n(CCC(=O)NCc2ccccc2OC)c1C | · | · | -6% | · | · | ·
Cc1cccc(-c2nnc3n(CCc4ccccc4)c(=O)c4ccccc4n23)c1 | · | · | -1% | · | · | ·
COc1ccccc1NC(=O)c1cc2cc(Br)ccc2cc1O | 1% | -10% | 17µM* | -5% | · | ·
COc1cccc(/C=C/C(=O)c2c(O)cc(C)oc2=O)c1O | -1% | ? | ? | -34% | -45% | -3%
COc1ccc(NC(=O)C2=C(C)Nc3nc(SCc4ccc(C)cc4C)nn3C2c2cccc(OC)c2OC)cc1 (stereo unspecified) | · | · | 3% | · | · | ·
CC(=O)[C@]1(O)Cc2c(O)c3c(c(O)c2[C@@H](O[C@H]2C[C@H](N)[C@H](O)[C@H](C)O2)C1)C(=O)c1c(O)cccc1C3=O | · | · | · | · | · | -12%[39.9 µM]
O=C(Cc1ccc(F)cc1)NCCc1csc(-c2cccc(F)c2)n1 | · | · | -3% | · | · | ·
COc1cc(OC)c(C(=O)Nc2cccc3ccccc23)cc1OC | 10% | 0% | 19µM* | 1% | · | ·
Cc1nc(C)c(-c2csc(Nc3ccc(O)c(C(=O)O)c3)n2)s1 | 8% | -4% | 9.5µM* | 23% | · | ·
Cc1cc(C(=O)COC(=O)c2nc3nccc(C)n3n2)c(C)n1CC1CCCO1 (stereo unspecified) | 8% | 2% | -16% | -6% | -21% | 1%
Cc1ccc(-c2cc(C(=O)NCCCn3ccnc3)c3cc(Br)ccc3n2)o1 | -1% | 2% | 15µM* | -2% | -6% | -1%
CCn1cnc2cc(NCc3ccncc3)ccc21 | -2% | 3% | -2%[2.3 µM] | -2% | · | 5%
COc1ccc(Nc2cc(C)c3ccccc3n2)cc1 | 28% | ? | 13µM* | ? | ? | 3%
O=C(Nc1ccc(Cl)cc1)C1CCN(c2nc3ccccc3n3cccc23)CC1 | · | · | -9% | · | · | ·
CCOc1ccc(CCNc2ncnc3onc(C)c23)cc1OCC | · | · | -3% | · | · | ·
Cc1ccc(C(=O)N/C(=C/c2ccco2)C(=O)NCCc2c[nH]c3ccccc23)cc1 | -1% | 2% | 15µM* | -3% | 6% | -2%
COc1ccc(C(CNC(=O)c2oc3ccc(OC)cc3c2C)N2CCCC2)cc1 (stereo unspecified) | -2% | 0% | -8% | -13% | · | ·
Cc1cccc(NC(=O)CSCC(=O)NCc2ccco2)c1 | 1% | 3% | 0% | 7% | · | ·
SMILES | NPC1 promoter act | ELG1 genotoxic | FLuc modulator | Rab9 promoter act | SMN2 splice enh | KinaseGlo FLuc
CC(Cc1cccs1)NC(=O)Nc1ccc(Cl)c(Cl)c1 (stereo unspecified) | ? | 2% | 21µM* | ? | 6% | 3%
c1ccn2c(c1)nc1c2nc2ccccn21 | ? | ? | 17µM* | 21% | 24% | 1%
COC(=O)c1ccc(NC(c2ccc(Cl)cc2)P(=O)(OC)OC)cc1 (stereo unspecified) | -2% | 4% | 27µM* | -1% | -5% | 1%
O=C(CCn1nnc2ccccc21)OCC(=O)c1ccc(F)cc1 | 1% | -7% | 6% | -3% | · | ·
COc1ccc2c(c1)CC/C(=C\C=C\c1ccccc1)C2=O | 18% | 9% | 2.7µM* | 8% | ? | 1%
CSc1ccc(CCNC(=O)c2ccc3c(c2)nc2n3CCC(C)C2)cc1 (stereo unspecified) | · | · | -20% | · | · | ·
COc1ccc(-c2csc(-c3ccc(C(=O)O)cc3)n2)cc1 | 0.32µM* | 6% | 0.95µM* | 0.13µM* | 2µM* | 0%
COc1ccc(-n2cnc3sc(-c4ccccc4)cc3c2=O)cc1 | 0.56µM* | ? | ? | 0.63µM* | 6.3µM* | 2%
COCCCNc1nc(NCc2ccccc2OC)c2cnn(C)c2n1 | · | · | -8% | · | · | ·
COc1cc(/C=C2/C(=O)NN(c3cccc(C)c3)C2=O)cc([N+](=O)[O-])c1O | -1% | 1% | 21µM* | -4% | 6% | -10%
O=c1[nH]c(SCCOc2ccccc2F)nc2ccccc12 | 12% | 8% | 27µM* | 18% | · | 1%
COc1cc2cc(C(=O)Nc3ccccc3)c(N)nc2cc1OC | 2% | 0% | 12µM* | -1% | -7% | 0%
O=C(COc1cccc(NC(=O)c2ccccc2)c1)c1ccc(F)cc1 | 5% | -7% | 15µM* | -2% | -58% | 2%
COc1ccc(NC(=O)c2ccc(-c3cccc(Cl)c3C)o2)cc1 | · | · | ? | · | 10% | ·
Cc1nc2cc(-c3ccc(Br)cc3)[nH]n2c(=O)c1Cl | ? | 16µM* | 9.5µM* | 2.5µM* | · | ·
CN(C)CCCNc1cc(C(C)(C)C)nc2c(-c3ccc(Cl)cc3)cnn12 | 0% | 8% | ? | -2% | · | ·
Cc1ccc(CCNC(=O)C2CCC(=O)N(Cc3ccccc3F)C2)o1 (stereo unspecified) | ? | 18µM* | ? | ? | · | ·
Cc1cccc(/C=C2\Sc3ccc(C(=O)N4CCC(C(N)=O)CC4)cc3N(C)C2=O)c1 | -20% | -9% | 19µM* | -6% | · | ·
O=C(N/N=C/c1ccc(F)cc1)c1cc[n+]([O-])cc1 | -2% | 4% | 0% | 0% | · | ·
CCc1cc(C(C)=O)c(O)cc1OCCCCCC(C)(C)c1nn[nH]n1 | · | · | · | · | -17% | -5%
O=C(NC(=S)Nc1ccc(N2CCOCC2)c(Cl)c1)C(c1ccccc1)c1ccccc1 | -1% | -3% | 9% | 3% | 3% | -1%
Cc1ccc(C(=O)/C=C/Nc2ccc([N+](=O)[O-])cc2Br)cc1 | 0.45µM* | ? | 0.34µM* | 0.45µM* | ? | -6%

Assay outcomes (PubChem)
